This is an account of results in PubChem BioAssay AID1508601 (ICCB-Longwood Screening Facility, Harvard Medical School, 2020).

Assay [1] in a line: p53 stabilisation in HPV-positive human cells, imaging, p53-positive nuclei imaging, 24 h, 48 h (AID 1508601). To be noted: 24/48 h.
The target in assay [2] is Cellular tumor antigen p53 (Homo sapiens) (UniProt P04637). Described as above. The note with it: 24/48 h, stronger effect = higher value.
Setting [3] is: measured here: cell number at 24 h, Library stock concentration: 10 mM.
Setting [4] is: measured here: cell number at 48 h, Library stock concentration: 10 mM.
Setting [5] is: Library stock concentration: 10 mM.
[6] abbreviates: measured here: p53 positive nuclei at 24 h, Library stock concentration: 10 mM.
[7] abbreviates: measured here: cell number at 24 h, Library stock concentration: 500 nM.
Setting [8] is: measured here: cell number at 24 h, Library stock concentration: 1.5 uM.
Setting [9] is: measured here: cell number at 24 h, Library stock concentration: 4.6 uM.
Setting [10] is: measured here: cell number at 24 h, Library stock concentration: 13.7 uM.
Where [11] appears, read: measured here: cell number at 24 h, Library stock concentration: 41 uM.
Setting [12] is: measured here: cell number at 24 h, Library stock concentration: 123 uM.
Where [13] appears, read: measured here: cell number at 24 h, Library stock concentration: 370 uM.
Setting [14] is: measured here: cell number at 24 h, Library stock concentration: 1.111 mM.
Where [15] appears, read: measured here: cell number at 24 h, Library stock concentration: 3.33 mM.
[16] abbreviates: measured here: cell number at 24 h, Library stock concentration: 3.333 mM.
The mark [17] stands for this setting: measured here: cell number at 48 h, Library stock concentration: 500 nM.
Setting [18] is: measured here: cell number at 48 h, Library stock concentration: 1.5 uM.
Setting [19] is: measured here: cell number at 48 h, Library stock concentration: 4.6 uM.
The mark [20] stands for this setting: measured here: cell number at 48 h, Library stock concentration: 13.7 uM.
[21] abbreviates: measured here: cell number at 48 h, Library stock concentration: 41 uM.
[22] abbreviates: measured here: cell number at 48 h, Library stock concentration: 123 uM.
The mark [23] stands for this setting: measured here: cell number at 48 h, Library stock concentration: 370 uM.
Where [24] appears, read: measured here: cell number at 48 h, Library stock concentration: 1.111 mM.
Where [25] appears, read: measured here: cell number at 48 h, Library stock concentration: 3.33 mM.
[26] abbreviates: measured here: cell number at 48 h, Library stock concentration: 3.333 mM.
[27] abbreviates: Library stock concentration: 500 nM.
Where [28] appears, read: Library stock concentration: 1.5 uM.
[29] abbreviates: Library stock concentration: 4.6 uM.
Where [30] appears, read: Library stock concentration: 13.7 uM.
Where [31] appears, read: Library stock concentration: 41 uM.
Setting [32] is: Library stock concentration: 123 uM.
Setting [33] is: Library stock concentration: 370 uM.
[34] abbreviates: Library stock concentration: 1.111 mM.
Where [35] appears, read: Library stock concentration: 3.33 mM.
Setting [36] is: Library stock concentration: 3.333 mM.
[37] abbreviates: measured here: p53 positive nuclei at 24 h, Library stock concentration: 500 nM.
Setting [38] is: measured here: p53 positive nuclei at 24 h, Library stock concentration: 1.5 uM.
[39] abbreviates: measured here: p53 positive nuclei at 24 h, Library stock concentration: 4.6 uM.
Where [40] appears, read: measured here: p53 positive nuclei at 24 h, Library stock concentration: 13.7 uM.
Where [41] appears, read: measured here: p53 positive nuclei at 24 h, Library stock concentration: 41 uM.
[42] abbreviates: measured here: p53 positive nuclei at 24 h, Library stock concentration: 123 uM.
Where [43] appears, read: measured here: p53 positive nuclei at 24 h, Library stock concentration: 370 uM.
[44] abbreviates: measured here: p53 positive nuclei at 24 h, Library stock concentration: 1.111 mM.
Where [45] appears, read: measured here: p53 positive nuclei at 24 h, Library stock concentration: 3.33 mM.
The mark [46] stands for this setting: measured here: p53 positive nuclei at 24 h, Library stock concentration: 3.333 mM.
[47] abbreviates: measured here: cell number at 24 h, concentration not given here.
Where [48] appears, read: measured here: cell number at 48 h, concentration not given here.
Setting [49] is: measured here: p53 positive nuclei at 24 h, concentration not given here.

Among all 5,700 compounds or so, about 85 (1%) were called active. The sample holds actives, similar compounds and a random draw of the others, so the mix is not that of the screen. Rule as the data show it: active = p53-positive nuclei above about 36% (passing the limit was not always enough); inactive = the rest.

Sequence of Cellular tumor antigen p53 (Homo sapiens) (P04637 whole entry, looked up): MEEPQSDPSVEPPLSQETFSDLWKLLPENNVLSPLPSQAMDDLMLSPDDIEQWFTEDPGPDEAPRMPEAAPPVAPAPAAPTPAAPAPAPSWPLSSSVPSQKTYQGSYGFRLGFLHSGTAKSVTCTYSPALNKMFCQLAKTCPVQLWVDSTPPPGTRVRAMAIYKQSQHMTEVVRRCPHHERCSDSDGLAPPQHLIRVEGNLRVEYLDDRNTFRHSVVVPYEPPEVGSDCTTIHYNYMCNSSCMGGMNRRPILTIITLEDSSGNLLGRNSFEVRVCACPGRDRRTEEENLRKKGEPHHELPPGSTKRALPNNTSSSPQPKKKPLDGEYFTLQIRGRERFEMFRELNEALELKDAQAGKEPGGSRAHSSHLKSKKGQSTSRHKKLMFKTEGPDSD

On to `COC(=O)C=CC(=O)N(O)CCCCNCc1ccc(COC(=O)Nc2cccc3ccccc23)cc1`, for which the nuclei count, normalised in assay [1] (measured here: cell number at 24 h, Library stock concentration: 80 uM) came to 119%; in assay [1] (measured here: cell number at 24 h, Library stock concentration: 400 uM), 118%; in assay [1] (measured here: cell number at 24 h, Library stock concentration: 2 mM) it was 116%; in assay [1] (setting [3]), 97.3%; in assay [1] (measured here: cell number at 48 h, Library stock concentration: 80 uM), 112%; in assay [1] (measured here: cell number at 48 h, Library stock concentration: 400 uM) it was 113%. For the same compound, the nuclei count, normalised was determined as 110% in assay [1] (measured here: cell number at 48 h, Library stock concentration: 2 mM) and 92.8% in assay [1] (setting [4]). Further, the p53-positive nuclei, normalised in assay [2] (Library stock concentration: 80 uM) is -0.786% (inactive); in assay [2] (Library stock concentration: 400 uM), -0.552% (inactive); in assay [2] (Library stock concentration: 2 mM), -0.616% (inactive); in assay [2] (setting [5]) it was -0.57% (inactive); in assay [2] (measured here: p53 positive nuclei at 24 h, Library stock concentration: 80 uM) it was -0.122%; in assay [2] (measured here: p53 positive nuclei at 24 h, Library stock concentration: 400 uM), -0.0743%. In addition, the p53-positive nuclei, normalised in assay [2] (measured here: p53 positive nuclei at 24 h, Library stock concentration: 2 mM) was -0.0278%; in assay [2] (setting [6]) it was -0.0473%.

Take `CC(=O)OC1C(=O)[C@]2(C)C(O)CC3OC[C@@]3(OC(C)=O)C2C(OC(=O)c2ccccc2)[C@]2(O)CC(OC(=O)C(O)C(NC(=O)c3ccccc3)c3ccccc3)C(C)=C1C2(C)C` (some centres undefined): the nuclei count, normalised in assay [1] (setting [7]) stood at 124%; in assay [1] (setting [8]), 89.9%; in assay [1] (setting [9]), 58.2%; in assay [1] (setting [10]), 49%; in assay [1] (setting [11]), 47.4%; in assay [1] (setting [12]) it was 43.5%. For the same compound, the nuclei count, normalised in assay [1] (setting [13]) was found to be 42%; in assay [1] (setting [14]) it was 43.9%; in assay [1] (setting [15]) it was 33.4%; in assay [1] (setting [16]), 39.5%; in assay [1] (setting [3]) it was 44%; in assay [1] (setting [17]) it was 119%. Besides, the nuclei count, normalised worked out at 71.2% in assay [1] (setting [18]); 36.2% in assay [1] (setting [19]); 29.7% in assay [1] (setting [20]); 28.6% in assay [1] (setting [21]); 29.2% in assay [1] (setting [22]); 26.7% in assay [1] (setting [23]). Further, the nuclei count, normalised amounted to 28.6% in assay [1] (setting [24]), 27.2% in assay [1] (setting [25]), 26.4% in assay [1] (setting [26]) and 28.4% in assay [1] (setting [4]). Moreover, the p53-positive nuclei, normalised in assay [2] (setting [27]) is 0.615% (inactive); in assay [2] (setting [28]) it was 7.83% (inactive); in assay [2] (setting [29]), 11.3% (inactive); in assay [2] (setting [30]), 5.37% (inactive); in assay [2] (setting [31]), 2.36% (inactive); in assay [2] (setting [32]), 1.56% (inactive). The p53-positive nuclei, normalised is 0.755% (inactive) in assay [2] (setting [33]); 1.14% (inactive) in assay [2] (setting [34]); -0.197% (inactive) in assay [2] (setting [35]); 0.0812% (inactive) in assay [2] (setting [36]); 0.227% (inactive) in assay [2] (setting [5]); -0.0449% in assay [2] (setting [37]). Moreover, the p53-positive nuclei, normalised in assay [2] (setting [38]) is 0.807%; in assay [2] (setting [39]) it was 1.13%; in assay [2] (setting [40]) it was -0.0184%; in assay [2] (setting [41]) it was 0.131%; in assay [2] (setting [42]) it was 0.31%; in assay [2] (setting [43]) it was 0.493%. In addition, the p53-positive nuclei, normalised in assay [2] (setting [44]) was 0.16%; in assay [2] (setting [45]), -0.232%; in assay [2] (setting [46]) it was 0.515%; in assay [2] (setting [6]), 0.00376%.

`Cc1[nH]c2ccccc2c1CCNCc1ccc(C=CC(=O)NO)cc1`: the nuclei count, normalised stood at 37% in assay [1] (setting [15]) and 20.2% in assay [1] (setting [25]). Further, the p53-positive nuclei, normalised is 107% (active) in assay [2] (setting [35]) and 92.9% in assay [2] (setting [45]).

Turning to `Cc1[nH]c2ccccc2c1CCNC(=O)c1cccs1`, the nuclei count, normalised in assay [1] (setting [15]) turned out to be 115%; in assay [1] (setting [25]) it was 109%. Further, the p53-positive nuclei, normalised was -0.163% (inactive) in assay [2] (setting [35]) and -0.341% in assay [2] (setting [45]).

As for `CN(C)Cc1ccc(S(=O)(=O)n2ccc(C=CC(=O)NO)c2)cc1`, the nuclei count, normalised in assay [1] (setting [15]) turned out to be 86.4%; in assay [1] (setting [25]), 84%. Besides, the p53-positive nuclei, normalised in assay [2] (setting [35]) was 2.58% (inactive); in assay [2] (setting [45]) it was 5%.

Regarding `NC(=O)c1ncn(C2OC(CO)C(O)C2O)c1O` (centres undefined), the nuclei count, normalised in assay [1] (setting [7]) is 107%; in assay [1] (setting [8]) it was 106%; in assay [1] (setting [9]), 114%; in assay [1] (setting [10]), 113%; in assay [1] (setting [11]), 103%; in assay [1] (setting [12]), 107%. The nuclei count, normalised was determined as 112% in assay [1] (setting [13]); 97.9% in assay [1] (setting [14]); 106% in assay [1] (setting [16]); 104% in assay [1] (setting [3]); 106% in assay [1] (setting [17]); 107% in assay [1] (setting [18]). In addition, the nuclei count, normalised in assay [1] (setting [19]) came out at 110%; in assay [1] (setting [20]), 108%; in assay [1] (setting [21]), 107%; in assay [1] (setting [22]), 107%; in assay [1] (setting [23]) it was 113%; in assay [1] (setting [24]), 105%. Moreover, the nuclei count, normalised in assay [1] (setting [26]) amounted to 108%; in assay [1] (setting [4]), 102%. Moreover, the p53-positive nuclei, normalised in assay [2] (setting [27]) is -0.204% (inactive); in assay [2] (setting [28]), -0.0465% (inactive); in assay [2] (setting [29]), 0.0159% (inactive); in assay [2] (setting [30]), -0.0544% (inactive); in assay [2] (setting [31]) it was -0.167% (inactive); in assay [2] (setting [32]), -0.128% (inactive). For the same compound, the p53-positive nuclei, normalised in assay [2] (setting [33]) is -0.0645% (inactive); in assay [2] (setting [34]), -0.129% (inactive); in assay [2] (setting [36]), -0.208% (inactive); in assay [2] (setting [5]), -0.16% (inactive); in assay [2] (setting [37]) it was -0.239%; in assay [2] (setting [38]), -0.0183%. Moreover, the p53-positive nuclei, normalised was -0.139% in assay [2] (setting [39]); -0.19% in assay [2] (setting [40]); -0.128% in assay [2] (setting [41]); 0.0805% in assay [2] (setting [42]); -0.0891% in assay [2] (setting [43]); -0.183% in assay [2] (setting [44]). Besides, the p53-positive nuclei, normalised in assay [2] (setting [46]) is -0.128%; in assay [2] (setting [6]), -0.0747%.

Take `O=C(c1cn2cccnc2n1)N1CCCC(Cn2cc(C3CCCC3)nn2)C1` (centres undefined): the nuclei count, normalised in assay [1] (setting [47]) was 84.5%; in assay [1] (setting [48]), 92.1%. For the same compound, the results for the p53-positive nuclei, normalised in assay [2] (concentration not given here) and in assay [2] (setting [49]) were -0.0576% (inactive) and -0.142%, respectively.

For `C#C[C@]1(O)CCC2C3CCc4cc(O)ccc4C3CC[C@@]21C` (some centres undefined), the nuclei count, normalised turned out to be 85.4% in assay [1] (setting [47]) and 37.7% in assay [1] (setting [48]). In addition, the p53-positive nuclei, normalised in assay [2] (concentration not given here) is 83% (active); in assay [2] (setting [49]), 8.99%.

Regarding `C#C[C@@]1(O)CC[C@H]2[C@@H]3CCc4cc(O)ccc4[C@@H]3CC[C@@]21C`, the values for the nuclei count, normalised in assay [1] (setting [15]) and in assay [1] (setting [25]) were 80.8% and 66.7%, respectively. Moreover, the results for the p53-positive nuclei, normalised in assay [2] (setting [35]) and in assay [2] (setting [45]) were 15.7% (inactive) and 2.17%, respectively.
